Assay outcomes deposited in PubChem BioAssay by The Scripps Research Institute Molecular Screening Center.
DAX1 inh-1 = inhibitors of human orphan nuclear receptor DAX1 (NR0B1) | P51843 | HEK293 Gal4-DAX1 luciferase reporter, luminescence | inhibition, % at 6.75 µM | hit rate 0.99% among 340,000;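 active means inhibition above the mean over all tested compounds plus 3 SD, cut at about 4.2% in these data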;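 further: inhibition shows as a rise in luminescence from relieved DAX1 repression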
ssDAF12 agonist = S. stercoralis DAF-12 activation, primary screen; activation, % at 6.8 µM; HEK293 ssDAF-12/GRIP1 lit1-tk-luc reporter, luminescence; % of 3 µM dafachronic acid response; hit rate 1% among 370,000;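 active means activation above the mean over all tested compounds plus 3 SD, cut at about 0.9% in these data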
DAX1 inh-2 = DAX1 (NR0B1) inhibition, primary screen | HEK293T StAR-luciferase reporter, SF-1/DAX-1 repression relief | inhibition, % at 6.8 µM | hit rate 1.1% among 370,000;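 active means inhibition above the mean over all tested compounds plus 3 SD, cut at about 3.6% in these data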;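 further: higher inhibition means more luminescence from relief of DAX-1 repression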
hgDAF12 agonist = activates the H. glycines DAF-12 receptor ligand-binding domain | hit rate 1.8% among 370,000 | HEK293 GAL4-hgDAF12 UAS-luciferase reporter, agonist luminescence; normalized to butyrate control | AID 687014 | activation, % at 6.8 µM;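 active means activation above a cutoff set at the mean of all screened compounds plus 3 SD, cut at about 10% in these data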
hcDAF-12 act = H. contortus DAF-12 activation, primary screen. HEK293 hcDAF-12 lit1-tk-luc reporter, luminescence; 0% DMSO, 100% Δ7-dafachronic acid. hit rate 1.4% among 370,000. activation, % at 6.8 µM;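 active means activation above the mean of all tested compounds plus 3 SD, cut at about 5.5% in these data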
AHR activator = human AHR activation. hit rate 2.5% among 320,000. activation, % at 5 µM. P35869. AHR-responsive luciferase reporter cells, luminescence; in the data active means activation above about 47%
Hits are given with their value; – = inactive; · = no result given. Most compounds without a hit are left out; they make up all but 5.7% or so of the library.

SMILES | DAX1 inh-1 | ssDAF12 agonist | DAX1 inh-2 | hgDAF12 agonist | hcDAF-12 act | AHR activator
COc1ccc(CNC(=O)c2sc(=O)n(Cc3ccc(-c4ccccc4)cc3)c2C)cc1OC | · | – | – | – | – | ·
COC(=O)C1CN(C(=O)c2ccc(OC(F)F)cc2)c2ccccc2O1 (configuration not stated) | 4.3 | – | – | – | – | –
O=C(CSc1cccc2cccnc12)OCC(=O)c1ccccc1 | 4.5 | – | – | – | – | –
CCCCCCN=CC1=C(O)CC(C)(C)CC1=O | – | – | – | – | – | –
Cc1ccc(CN(C)C(=O)c2ccccc2Sc2ccccc2C#N)cc1 | – | – | – | – | – | –
COc1ccc(C(=O)Nc2cc(OC)c(Cl)cc2OC)cc1 | – | – | – | – | – | –
COc1ccc2nc(SCC(=O)NC3CC3)c(C#N)cc2c1 | – | – | – | – | – | –
Cc1ccc(C(=O)CSC2=C(C#N)C(c3ccco3)C3=C(CCCC3=O)N2)cc1 (configuration not stated) | – | – | – | – | – | –
O=c1c(-c2ccccc2)c[nH]n1-c1cccc([N+](=O)[O-])c1 | 8.3 | – | – | – | – | –
Cc1cnc(C(=O)N(c2ccc(N3CCOCC3)cc2)C2C(=O)Nc3ccccc3N=C2c2ccc3c(c2)OCO3)cn1 (configuration not stated) | · | – | – | – | – | ·
CSCCC(N=C(NS(=O)(=O)c1ccccc1)c1ccccc1)C(=O)O (configuration not stated) | – | 2.4 | – | – | – | –
CCOC(=O)c1[nH]c2ccccc2c1NC(=O)CC | – | – | – | – | 6.1 | 59.9
COc1ccccc1NC(=O)N(C)C[C@H]1Oc2ncc(Br)cc2C(=O)N([C@H](C)CO)C[C@H]1C | 4.7 | 1.1 | – | – | – | ·
COc1ccc2c(c1OC)C(=O)OC2Nc1nc(-c2ccc([N+](=O)[O-])cc2)cs1 (configuration not stated) | – | 1.6 | – | – | – | –
NC(=O)c1cnn(-c2cc(Oc3ccccc3)ncn2)c1N | – | – | 3.7 | – | – | –
CCc1ccc(NC(=O)c2ccccc2NC(=O)C2CCCO2)cc1 (configuration not stated) | – | – | – | 13 | – | –
COCCn1c(SCC(=O)Nc2ccc(C)cc2C)nc2c(oc3ccccc32)c1=O | – | 0.9 | – | – | – | –
O=C(NC1CC1)c1cc2ccccc2o1 | – | – | – | – | – | –
Cc1ccc(C(=O)NCC(=O)NC2CCCCCC2)cc1 | – | – | – | – | – | –
O=C1c2ccccc2C(=O)N1CC(O)CN1CCOCC1 (configuration not stated) | – | 3.9 | – | – | – | –
CCc1cccc(CC)c1NC(=O)C1CC(=O)N(c2ccc3c(c2)OCCO3)C1 (configuration not stated) | – | – | – | – | – | –
C=CCOc1ccc(CNc2ccc(NC(=O)CCC)cc2)cc1OCC | 4.5 | – | – | – | – | –
COc1ccccc1N1CCN(S(=O)(=O)c2cn(C)c(=O)n(C)c2=O)CC1 | – | – | – | – | – | 64.8
CC(C)[C@H](NC(=O)C1CCN(S(=O)(=O)c2ccccc2)CC1)C(=O)NCc1ccccc1 | – | – | – | – | – | –
CCOC(=O)N1CCN(S(=O)(=O)N2CCCC(C(=O)NCCc3ccc(Cl)cc3)C2)CC1 (configuration not stated) | – | – | – | – | – | –
SMILES | DAX1 inh-1 | ssDAF12 agonist | DAX1 inh-2 | hgDAF12 agonist | hcDAF-12 act | AHR activator
CCOC(=O)c1cc(C(C)=O)c(=O)n(C)c1N | – | – | – | – | – | –
CCCCCCS(=O)[C@H]1CS(=O)(=O)C[C@@H]1S(=O)CCCCCC (some centres not stated) | – | – | – | 17 | – | –
Cc1ccc(C(=O)O/N=C(\N)c2cccc([N+](=O)[O-])c2)cc1 | – | – | – | – | – | –
COc1cccc(N2CC(C(=O)Nc3nnc(SCC(=O)NCC4CCCO4)s3)CC2=O)c1 (configuration not stated) | – | – | – | – | – | –
CCOC(=O)/C(C(=Nc1ccccc1)Nc1ccccc1)=C(\C)O | – | – | – | – | – | –
CCOC(=O)[C@H]1[C@H]2COc3ccc(C)cc3[C@@H]2N2C(=O)CN(Cc3ccccc3)C(=O)[C@@]12C | – | – | – | – | – | –
CCOc1ccccc1Nc1nc(-c2sc(NC(=O)c3ccc([N+](=O)[O-])cc3)nc2C)cs1 | · | · | · | · | · | –
CCn1c(SCC(=O)N2CCN(c3ccccc3)CC2)nc2c([nH]c3ccccc32)c1=O | – | 1.2 | – | – | – | 54
CCCCC(=O)Nc1nc(C)c(-c2csc(Nc3ccccc3OC)n2)s1 | – | – | – | – | – | 76.6
COc1ccc(OC)c2c1CC(C)(C)NC2=O | – | – | – | – | – | –
CCCNC(=O)Cn1cnc2sc(C(=O)Nc3ccc4c(c3)OCO4)c(C)c2c1=O | – | · | · | · | · | –
CCCNC(=O)C(=O)Nc1ccc(N(C)C)cc1 | – | – | – | – | – | 67.6
Cc1cc(-c2nc3ncccc3o2)ccc1N | – | – | – | – | – | –
O=c1c2ccccc2nc(COc2ccccc2)n1/N=C/c1c[nH]c2ccccc12 | – | – | – | – | – | 63.0
CC(=O)c1c(C)[nH]c(C(=O)N2CCc3ccccc3C2)c1C | – | – | – | – | – | 48
Cc1cccc(C(=O)Nc2cccc3cccnc23)c1 | – | – | – | – | – | ·
CCn1c(=N)n(CC(=O)c2ccc(OC)cc2)c2ccccc21 | – | – | – | – | – | 66
COc1ccc(Cl)cc1S(=O)(=O)N1CCCc2ccccc21 | – | – | – | – | – | –
Cc1ccc2nsnc2c1NC(=O)c1cccc([N+](=O)[O-])c1 | · | · | · | · | · | –
CC1=C(C(=O)OCCc2ccccc2)C(c2ccsc2)NC(=O)N1C (configuration not stated) | 4.5 | – | – | – | – | –
Cc1c(N=C2Nc3cccc4cccc2c34)c(=O)n(-c2ccccc2)n1C | – | – | – | – | – | 90
O=C(Nc1ccc2c(c1)Cc1ccccc1-2)c1ccccc1F | – | – | – | 11 | – | –
COc1ccccc1-c1cc2nc(C)cc(C)n2n1 | · | – | – | – | – | 49
Cc1ccc(CN2CC(N3CCN(CC4CC4)CC3)CS2(=O)=O)cc1 (configuration not stated) | · | – | – | – | – | ·
Cc1cc([N+](=O)[O-])nn1CC(=O)N(C)C1CCCCC1 | – | – | – | – | 6.3 | –
SMILES | DAX1 inh-1 | ssDAF12 agonist | DAX1 inh-2 | hgDAF12 agonist | hcDAF-12 act | AHR activator
O=C(Cn1nnc2ccccc2c1=O)NCCc1ccc(F)cc1 | · | · | · | · | · | –
O=C(Nc1ccc2c(c1)OCO2)c1cc(C2CCCCN2S(=O)(=O)Cc2ccccc2)on1 (configuration not stated) | · | – | 4.4 | 11 | – | ·
COc1ccccc1CNC(=O)CSc1ccsc1[N+](=O)[O-] | – | – | – | 10.9 | – | –
CC(C)c1ccc(Nc2nc(N3CCOCC3)nc(N3CCOCC3)n2)cc1 | – | – | – | – | – | ·
CC(C)n1nnnc1C1c2ccccc2C(=O)N1CCc1ccccc1F (configuration not stated) | · | – | – | 15 | 5.7 | ·
COc1ccc(NC(C)=O)cc1S(=O)(=O)Nc1ccccc1C(=O)N1CCCC1 | – | – | – | – | – | –
